# Measured values published in PMC5540273 (PLoS ONE, 2017).
# Test system: CSNK1G3
# Settings: concentration: 1 μM, replicates: in singlicate; n = 1
# 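Note: KINOMEscan kinase panel screen.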
row,Compound,%Inh
1,CN(C)S(=O)(=O)c1cc(-c2ccc3nccc(-c4cccc(S(N)(=O)=O)c4)c3c2)cnc1N [GSK1669921],33%
2,CCS(=O)(=O)c1ccc(OC)c(Nc2nccc(-c3c(-c4cccc(NC(=O)c5c(F)cccc5F)c4)nn4ncccc34)n2)c1 [GSK326180],15%
3,COc1cc(Nc2nccc(N3CCC(NC(=O)c4cc5ccccc5s4)C3)n2)cc(OC)c1OC (stereo not shown) [GSK1379760],8%
4,Cc1ccc(F)c(C(=O)Nc2cccc(-c3nn4ccccc4c3-c3ccnc(Nc4cccc(F)c4)n3)c2)c1F [GSK361061],27%
5,Clc1ccc(-c2nn3ncccc3c2-c2ccnc(Nc3ccc4c(c3)OCCO4)n2)cc1 [GW829116],23%
6,CCCCc1nn2ncccc2c1-c1ccnc(Nc2ccc(N3CCN(C)CC3)cc2)n1 [GW684941],0%
7,CCn1c(-c2nonc2N)nc2c(C#CC(C)(C)O)ncc(OCCCCN)c21.O=C(O)C(F)(F)F.O=C(O)C(F)(F)F [GSK507274],15%
8,O=C(NC1CCN(c2ccnc(Nc3ccc(F)cc3)n2)C1)c1cc2ccccc2s1 (stereo not shown) [GSK1379716],24%
9,COc1cc2c(cc1OCCN1CCNCC1)ncc1c3ccc(C#N)cc3[nH]c21,4%
10,COc1cc(Nc2nccc(N3CCC(NC(=O)Nc4cccc(C(C)=O)c4)C3)n2)cc(OC)c1OC (stereo not shown) [GSK1379753],21%
11,O=C(Nc1cccc(-c2nn3ccccc3c2-c2ccnc(Nc3cccc(C(F)(F)F)c3)n2)c1)c1c(F)cccc1F [GSK292658],8%
12,CN(c1ccc(NC(=O)Nc2cc(C(F)(F)F)ccc2F)cc1)c1ccnc(Nc2ccc(S(N)(=O)=O)cc2)n1 [GW809893],18%
13,Cc1cccc(NC(=O)Nc2ccc(Oc3ncnc4ccn(C)c34)cc2)c1,5%
14,Cl.c1ccc(-c2ccc3c(Nc4ccc5[nH]ccc5c4)ccnc3c2)nc1 [GW440138],25%
15,CN1CCN(CCCNc2nccc(-c3c(-c4ccc(F)cc4)nn4cc(C(F)(F)F)ccc34)n2)CC1 [GW621581],16%
16,C[C@@H](Oc1cc(-n2cnc3cc(-c4ccnc(NCCS(C)(=O)=O)c4)ccc32)sc1C(N)=O)c1ccccc1Cl [GSK907232],14%
17,Cc1cccc(Nc2nc(N[C@H]3CCNC3)ncc2C(N)=O)c1.Cl [GSK2197149],15%
18,CCc1ccc(-c2ccc3c(c2)-c2c(cnn2C)S(=O)(=O)N3C)cc1,0%
19,COc1cc(Nc2ncc3c(C)nc(-c4cc5ccccc5[nH]4)n3n2)cc(OC)c1OC [GW869516],29%

row,Compound,%Inh
1,Cc1ccc(S(=O)(=O)Nc2ccc(Nc3nccc(Nc4cccc5[nH]ncc45)n3)cc2)cc1 [GSK581271],7%
2,COc1ccc(Nc2nccc(NCCNC(=O)c3cc4ccccc4s3)n2)cc1 [GSK1379896],27%
3,CN1CCN(Cc2cccc(-c3ccc4c(Nc5ccc(Oc6ccccc6)cc5)ccnc4c3)c2)CC1 [GW578342],2%
4,COc1ccc(Nc2nccc(N3CCC(NC(=O)Nc4cccc(OC)c4)C3)n2)cc1 (stereo not shown) [GSK1379742],20%
5,O=C(Nc1n[nH]c2cc(-c3ccoc3)ccc12)C1CC1 [SB-738481],12%
6,Nc1ncnc2c1nc(-c1ccccc1)n2-c1ccccc1 [SKF-97293],7%
7,COc1ccc(CNC(=O)NC2CCN(c3ccnc(Nc4ccc(F)cc4)n3)CC2)cc1 [GSK1379788],19%
8,Cc1occc1-c1ncc(OC[C@@H](N)Cc2c[nH]c3ccccc23)cc1-c1ccc2[nH]nc(C)c2c1.O=C(O)C(F)(F)F [GSK682037],93.7%
9,c1ccc(-c2n[nH]cc2Nc2ccnc3ccccc23)nc1 [GW694077],12%
10,O=C(Nc1cccc(-c2nn3ncccc3c2-c2ccnc(Nc3ccccc3)n2)c1)c1c(F)cccc1F [GSK198271],26%
11,Nc1n[nH]c2cnc(-c3ccccc3)cc12 [SB-642124],3%
12,CC(=O)Nc1nc2cnc(Nc3cc(NC(=O)c4cccc(C5(C#N)CC5)c4Cl)ccc3C)nc2s1,0%
13,O=C(Nc1n[nH]c2nc(-c3ccc(O)cc3)ccc12)C1CC1 [SB-710363],9%
14,Cn1cc(-c2[nH]c3cc(NC(=O)[C@H](N)C4CCCCC4)cc4c3c2C=NNC4=O)cn1,2%
15,O=C(Nc1cccc(-c2nn3ccccc3c2-c2ccnc(Nc3cccc(F)c3)n2)c1)c1c(F)ccc(F)c1Cl [GSK357952],25%
16,O=C(Nc1ccccc1F)NC1CCN(c2ccnc(Nc3ccc(F)cc3)n2)CC1 [GSK1379800],12%
17,CSc1cccc2c(-c3ccncn3)c(-c3ccc(F)cc3)nn12 [GW514786],21%
18,COc1ccc(-c2coc3ccc(-c4nnc(SCc5ccc(OC)c(C(F)(F)F)c5)o4)cc23)cc1,0%
